Shown are actives, neighbours in structure and some others; about 2.4% of the full set was active somewhere.
Pol kappa inh: qHTS for Inhibitors of Polymerase Kappa; purified Pol kappa, fluorescent DNA synthesis assay, 10 min; 400,000 compounds, 0.53% hits; Potency, µM (highest dose often 107 µM), hits mostly inhibitors; AID 588579, 2011; DNA polymerase kappa (Homo sapiens), Q9UBT6
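Fluorescent qHTS in 1536-well format: enzyme (10 nM) and compound sat 15 min at room temperature before 50 nM substrate (final) was added. Signal taken at 0 and 10 min; no-enzyme buffer wells were negative controls.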
Pol eta inh: qHTS for Inhibitors of Polymerase Eta | DNA polymerase eta (Homo sapiens), Q9Y253 | recombinant Pol eta, fluorescent DNA replication assay | Potency, µM (series often up to 114 µM), actives largely listed as inhibitors | 390,000 compounds, 1.2% hits | AID 588591, 2011
Target sequence (Q9Y253 whole entry, looked up): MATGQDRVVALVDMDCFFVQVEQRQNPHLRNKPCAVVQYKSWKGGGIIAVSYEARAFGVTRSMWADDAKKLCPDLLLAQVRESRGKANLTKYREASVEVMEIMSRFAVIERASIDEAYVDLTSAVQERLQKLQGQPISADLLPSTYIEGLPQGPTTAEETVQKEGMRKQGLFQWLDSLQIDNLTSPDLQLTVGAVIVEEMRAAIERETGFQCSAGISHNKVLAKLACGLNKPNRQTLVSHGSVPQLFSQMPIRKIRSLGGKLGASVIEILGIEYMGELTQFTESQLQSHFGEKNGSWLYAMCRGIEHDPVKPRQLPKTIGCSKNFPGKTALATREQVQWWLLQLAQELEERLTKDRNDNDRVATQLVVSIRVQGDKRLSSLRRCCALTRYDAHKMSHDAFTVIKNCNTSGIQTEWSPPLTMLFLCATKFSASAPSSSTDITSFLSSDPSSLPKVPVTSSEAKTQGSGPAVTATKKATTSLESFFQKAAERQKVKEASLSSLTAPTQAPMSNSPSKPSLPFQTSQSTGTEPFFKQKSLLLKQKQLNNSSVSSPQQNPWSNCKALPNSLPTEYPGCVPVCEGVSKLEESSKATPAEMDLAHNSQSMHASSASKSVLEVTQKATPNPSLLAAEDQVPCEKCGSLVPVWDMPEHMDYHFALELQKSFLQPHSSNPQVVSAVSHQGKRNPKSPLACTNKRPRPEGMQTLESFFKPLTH
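Fluorescent replication assay: 50 nM final substrate added after a 15 min room-temperature compound preincubation with 10 nM enzyme. Signal taken at 0 min and again at 10 min.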
FEN1 inhibitor: qHTS Assay for the Inhibitors of Human Flap endonuclease 1 (FEN1). P39748. Recombinant FEN1 flap cleavage, fluorescence, 15 min. Potency, µM (highest dose often 114 µM), most hits filed as inhibitors. 390,000 compounds, 0.35% hits. AID 588795, 2011; further: nearly all actives have a fitted effect of over 65% in size
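Reaction started by adding substrate (50 nM final) to 10 nM enzyme after 15 min room-temperature compound preincubation. Reads at 0 and 15 min, with data normalized and fitted to a four-parameter Hill equation.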
PGK inhibitor: qHTS Assay to Find Inhibitors of Phosphoglycerate Kinase; PGK/GAPDH coupled, Kinase-Glo luminescence, 60 min; Potency, µM (titrated, usually from 57.5 µM), most hits filed as inhibitors; 380,000 compounds, 0.043% hits; further: nearly all actives have a fitted effect of over 60% in size
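Recombinant glycosomal PGK reaction used 1,3-bisphosphoglycerate generated in-well by GAPDH (100nM final) in 100mM TEA pH 7.6, 5mM MgCl2, 0.01% Tween-20. After 60 minutes at room temperature, ATP was read by Kinase-Glo Plus luminescence end-point.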
POLB inh: qHTS Assay for Inhibitors of DNA Polymerase Beta | P06746 | Pol beta primer extension/strand displacement, fluorescence kinetic | Potency, µM (series often up to 114 µM), actives largely listed as inhibitors | 340,000 compounds, 1.3% hits | AID 485314, 2010
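Pol beta (10 nM) and compounds were preincubated 15 min at room temperature, then 50 nM substrate (final) started primer extension/strand displacement. Reads were taken at 0 and 10 min; concentration-response data were fitted to a four-parameter Hill equation.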
Pol iota inh: qHTS for Inhibitors of Polymerase Iota. 390,000 compounds, 1% hits. Potency, µM (series often up to 115 µM), most hits filed as inhibitors. Pol iota fluorescent replication assay, 10 min. DNA polymerase iota (Homo sapiens), Q9UNA4
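Pol iota at 10 nM preincubated 15 min with compounds at room temperature; reaction started with fluorescent substrate, 50 nM final. Fluorescence read kinetically at 0 and 10 min; buffer-only wells as negative control.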
Of the large screens only hits and unclear results are named; the others gave an inactive call. The call rests on the fitted dose curve; in most records, active means well fitted curve in the direction sought with a large enough effect; inconclusive means small, poorly fitted or top-dose-only effect, or another doubt; inactive means no such curve, though single readings can be large; an effect the other way counts as inactive or inconclusive.

Cc1ccc(Nc2nc(NCc3ccco3)nc3nccnc23)c(C)c1	none (no result: Pol eta inh, PGK inhibitor, POLB inh)
Nn1c(SCC(=O)NC(=O)NCc2ccco2)nnc1-c1ccc(OC(F)F)cc1	Pol kappa inh inconclusive, Pol eta inh 8.9µM, POLB inh inconclusive, Pol iota inh inconclusive
Cc1cccc2nc(CSCc3ccco3)cn12	Pol eta inh 20µM, POLB inh 40µM, Pol iota inh inconclusive
COc1cc(N(C)C)c(OC)cc1/C=C1\C=Cc2ccccc21	none (no result: Pol eta inh, PGK inhibitor, POLB inh)
O=C1CC(c2ccc3c(c2)OCO3)c2cc(O)ccc2O1 (configuration not stated)	Pol kappa inh 32µM (no result: Pol eta inh, FEN1 inhibitor, PGK inhibitor, POLB inh, Pol iota inh)
COc1ccc(-c2nn(-c3ccccc3)cc2/C=C(\CC(=O)O)c2nc3ccccc3s2)cc1OC	Pol kappa inh inconclusive, Pol eta inh 56µM, POLB inh inconclusive, Pol iota inh inconclusive
Cc1nnc(SCC(=O)Nc2ccc(N(C)C)cc2)[nH]c1=O	Pol iota inh inconclusive
COc1ccccc1OCC(=O)Nc1ccc2c(c1)OCO2	Pol eta inh inconclusive, POLB inh 50.1µM, Pol iota inh inconclusive
Cc1ccc(-c2ccc(C3C4C=CCC(C)C4C(=O)N3Cc3ccccc3)c(F)c2)cc1 (configuration not stated)	none (no result: Pol eta inh, PGK inhibitor, POLB inh)
CCCSc1nc2sc3c(c2c(=O)n1-c1ccc(C)c(Cl)c1)CCN(C(C)=O)C3	Pol eta inh 79.4µM, POLB inh inconclusive, Pol iota inh inconclusive
Nc1c(C(=O)Nc2nc3ccccc3s2)sc2nc(-c3cccs3)ccc12	Pol kappa inh inconclusive, Pol eta inh 89µM, Pol iota inh 32µM
C[C@H](NC(c1cccc2nc(O)c(O)nc12)P(=O)(O)O)c1ccc(Br)cc1 (some centres not stated)	none (no result: Pol eta inh, FEN1 inhibitor, PGK inhibitor, POLB inh, Pol iota inh)
CC(C)c1nc2sc3c(SCC(=O)NCc4ccco4)ncnc3c2c2c1CCC2	Pol kappa inh 79µM, Pol eta inh 6.3µM, FEN1 inhibitor inconclusive, POLB inh 22µM, Pol iota inh inconclusive
C#Cc1ccc([C@@H]2C=C(C(=O)NCc3ccccc3)O[C@H](OCCCCO)C2)cc1	Pol kappa inh inconclusive, Pol eta inh 45µM, Pol iota inh 50µM (no result: POLB inh)
N#Cc1cc([N+](=O)[O-])c2sc(C(N)=O)[n+]([O-])c2c1	none (no result: Pol eta inh, FEN1 inhibitor, PGK inhibitor, POLB inh, Pol iota inh)
[N-]=C=C1C(=S)NC(=O)[C@H]([n+]2ccccc2)[C@H]1c1ccc(Cl)cc1	POLB inh inconclusive
c1ccc2nc(-c3cc4ccccc4s3)ccc2c1	none (no result: Pol eta inh, PGK inhibitor, POLB inh)
CCSc1nnc(NC(=O)CSc2nnc(Cc3cccn3C)n2-c2ccc(C)cc2)s1	POLB inh inconclusive, Pol iota inh 50µM
NS(=O)(=O)c1ccc(-c2ccc(/C=C3\NC(=S)NC3=O)o2)cc1	Pol kappa inh 50µM, Pol eta inh 79µM, FEN1 inhibitor 50µM, Pol iota inh 10µM
Cc1cc(=O)oc2cc(O[C@@H]3O[C@H](C(=O)O)[C@@H](O)[C@H](O)[C@H]3O)ccc12	none (no result: Pol eta inh, FEN1 inhibitor, PGK inhibitor, POLB inh, Pol iota inh)
Cc1cc(C)cc(C(=O)NCC(=O)OCC(=O)N2c3ccccc3NC(=O)C2(C)C)c1	POLB inh 14µM
Cc1ccc(C2CC(=O)Oc3cc4c(cc32)OCO4)cc1 (configuration not stated)	Pol kappa inh 45µM (no result: Pol eta inh, FEN1 inhibitor, PGK inhibitor, POLB inh, Pol iota inh)
N#CC1=C2SCN(Cc3ccccc3)CN2C(=O)CC1c1ccc2c(c1)OCO2 (configuration not stated)	POLB inh 45µM
Cc1nc(N2CCC(C)CC2)c2c(C)c(C(=O)Nc3cccc(C(F)(F)F)c3)sc2n1	none
NC(=S)Nc1cccc2cccnc12	none
COc1cccc(/C=C2\Oc3cc(OCC(=O)N4Cc5ccccc5C[C@H]4C(=O)O)ccc3C2=O)c1	Pol eta inh 50µM, FEN1 inhibitor inconclusive, Pol iota inh inconclusive
C=CCn1c2ccccc2c(=O)c2cc(C#Cc3ccsc3)ccc21	POLB inh 5µM (no result: Pol kappa inh, Pol eta inh, FEN1 inhibitor, PGK inhibitor, Pol iota inh)
C=C1C=C(C(F)F)n2ncc(C(=O)N3CCN(c4ccccn4)CC3)c2N1	none (no result: Pol eta inh, PGK inhibitor, POLB inh)
Cc1cc(NC(=O)Cn2nc(-c3cccs3)ccc2=O)cc(C)c1Br	none
Cc1ccc2nc(SCC(=O)Nc3ccc4c(c3)OCCO4)nc(=O)n2c1	none (no result: POLB inh)
CCCNC(=O)c1ccccc1NC(=O)c1nsc2ccccc12	none
COc1ccc(-c2cc3c(=O)n(CC(=O)Nc4cc(C)ccc4C)ccn3n2)cc1	POLB inh 45µM (no result: Pol eta inh, PGK inhibitor)
Cc1nc2c(C(=O)NCCc3ccccc3)c[nH]n2c(=O)c1Cc1ccc(F)cc1Cl	FEN1 inhibitor inconclusive, POLB inh 79.4µM, Pol iota inh inconclusive
COc1ccc(N2Cc3cccc(C(=O)Nc4ccc(F)cc4)c3C2=O)cc1	Pol kappa inh inconclusive, Pol eta inh inconclusive, POLB inh 6.3µM, Pol iota inh inconclusive
CCCCNC(=O)CCC(=O)NNc1nc2ccccc2c2nc(C)nn12	none
C#CCOCCOCCOCCNc1nc(N2CCN(C(=O)[C@H](Cc3cc4ccccc4[nH]3)n3cc([C@@H](N)C(C)CC)nn3)CC2)nc(N2CCN(C(=O)[C@H](Cc3cc4ccccc4[nH]3)n3cc([C@@H](N)Cc4ccc(O)cc4)nn3)CC2)n1 (some centres not stated)	none (no result: Pol kappa inh, Pol eta inh, FEN1 inhibitor, PGK inhibitor, Pol iota inh)
O=C(NCCCN1CCOCC1)C(=O)N/N=C/c1c2ccccc2cc2ccccc12	FEN1 inhibitor 39.8µM
COc1ccc(NC(=O)c2cc3c(s2)-c2c(C)cccc2OC3)cc1Cl	Pol eta inh inconclusive, POLB inh 11µM
COc1ccc2c(CNCCc3ccccc3)c(C(=O)O)n(Cc3cccc(F)c3)c2c1	none
COc1ccc(/C=C2\SC(=Nc3ccccc3OC)NC2=O)cc1	Pol eta inh 79µM, Pol iota inh inconclusive
